The results in this text go back to PubChem BioAssay (Tox21).

A number with no mark means an inactive call. Activity calls are given as the source filed them. Calls come from the whole dose curve; as a rule, active = well fitted curve in the direction sought with a large enough effect in the repeat runs; inconclusive = weak or mixed curves; inactive = flat fitted curve, though single readings scatter.
% is set by controls: 0 for no effect and ±100 for the full control effect.

The assay in a line: qHTS assay to test for compound auto fluorescence at 460 nm (blue) in HepG2 cell free culture (AID 720685). Conditions: Cell-free culture medium, blue autofluorescence 405/460 nm; series mostly up to 91.3 µM. The text has this:
U.S. Tox21 Program National Center for Advancing Translational Sciences [NCATS] NIH Chemical Genomics Center [NCGC] U.S. Environmental Protection Agency [EPA] National Institutes of Environmental Health Sciences [NIEHS] National Toxicology Program [NTP] U.S. Food and Drug Administration [FDA] Tox21 Assay Overview: Compound auto fluorescence often interferes with screening of the compound library against various biological targets and signaling pathways. Some of these compounds may have fluorophoric properties. Such properties may interfere with the assay outputs resulting in false positives and/or negatives. To decrease such complications and ensure the compound activities are relevant in terms of biological response, the Tox21 10K compound library was screened for auto fluorescence. From the fluorophores used as reporter signals in our screening assays, the auto fluorescence equivalencies of compounds against three fluorophores have been evaluated: Triamterene, Fluorescein and Rose Bengal sodium for blue, green and red fluorescence, respectively. The fluorescence intensities were measured using Excitation/Emission wavelengths at 405/460nm, 485/535nm and 540/590nm for blue, green and red labels, respectively. This assay includes the blue fluorescence data.
Tox21 Assay Protocol Summary: 5 uL of culture medium (MEM containing 10% FBS) per well was dispensed into black wall/clear bottom 1536-well plates using a Multidrop Combi Dispenser (ThermoFisher Scientific, Waltham, MA). After 23 nL compound or DMSO vehicle was transferred into assay plate by a pintool work station (Kalypsys, San Diego, CA), fluorescence intensities in the assay plates were measured by an Envision (PerkinElmer, Shelton, CT) plate reader using three labels for measuring blue, green and red fluorescence at […] 460, 535 and 590nm respectively.
With `N[C@@H](CSCCCO)C(=O)O`, the compound was classed as inactive.

Consider `COc1nc(N)nc2nc[nH]c12`, for which the result was inactive.

Regarding `CC(=O)O[C@@H]1CC2CCC1(C)C2(C)C` (stereo not given in full), the call was inactive.

`CC(=O)OC(C)=O`: the compound was called inactive.

Turning to `CC1=C(C(=O)O)N2C(=O)[C@@H](NC(=O)[C@H](N)C3=CCC=CC3)[C@H]2SC1`, the outcome was inactive.

On to `c1ccc(B(c2ccccc2)c2ccccc2)cc1`, for which the call was inactive.

Turning to `CC1(C)Oc2ccc(C#N)cc2[C@@H](N2CCCC2=O)[C@@H]1O`, the result was inactive.

With `CC(C)=CCC[C@@](C)(O)[C@H]1CC=C(C)CC1`, the compound was classed as inactive.

In the case of `O=Cc1ccccc1Cl`, the compound was classed as inactive.

As for `Fc1ccccc1`, the outcome was inactive.

In the case of `CC(O)COC(C)(C)C` (stereo not given), the call was inactive.

With `CCOCCOCC`, the outcome was inactive.

`Cc1cc(-c2ccccc2)nnc1NCCN1CCOCC1`: the result was inactive.

Regarding `COP(=O)(O)OP(=O)(O)OC`, the compound was called inactive.

As for `C/C=C(\C)C(=O)OCCc1ccccc1`, the call was inactive.

With `Cc1c(Cl)cccc1Cl`, the call was inactive.

Turning to `Cc1ccc2c(c1)C(=O)c1ccccc1C2=O`, the result was inactive.

As to `CC(=O)Nc1ccc(OC(=O)c2ccccc2OC(C)=O)cc1`, the compound was called inactive.

`N#Cc1ccccc1O`: the outcome was inactive.

Turning to `CCC(C)OC(C)CC` (stereo not given), the compound was classed as inactive.

In the case of `CC(C)OC(=O)CCC(=O)OC(C)C`, the compound was called inactive.

With `C=CCOC(=O)CCCCCC`, the call was inactive.

Regarding `CC(C)COC(=O)c1ccccc1`, the compound was classed as inactive.

Consider `Cc1ccc(C(C)NC(=O)[C@@H](NC(=O)OC(C)C)C(C)C)cc1` (stereo not given in full), for which the result was inactive.

Turning to `C=C(C)[C@@H]1CC=C(C)CC1`, the outcome was inactive.

With `CC/C(C)=N\O[Si](C)(O/N=C(\C)CC)O/N=C(\C)CC`, the compound was called inactive.

For `CCCC(CC)c1ccccc1` (stereo not given), the compound was called inactive.

For `CCOC(=O)CC1(C)OCC(C)O1` (stereo not given), the compound was called inactive.

In the case of `CC(C)NCC(O)c1ccc2ccccc2c1` (stereo not given), the compound was classed as inactive.

Consider `CCO`, for which the result was inactive.

For `C=CC/C=C/C`, the compound was classed as inactive.

Turning to `CCCCCCCCCOC(=O)CCCCC(=O)OCCCCCCC`, the outcome was inactive.

Consider `COC(C)(OC)OC`, for which the call was inactive.

In the case of `CCCCOC(=O)[C@H](C)O`, the compound was called inactive.

Consider `O=C1c2ccccc2C(=O)c2cc(Cl)ccc21`, for which the fluorescence, % of fluorescent control was -0.0625% [at 3.72 µM].

`CC1(C)[C@H]2CC[C@](C)(C2)[C@H]1O`: the compound was classed as inactive.

As for `Cc1ccnc(N)c1`, the compound was classed as inactive.

Take `OCCN1CCOCC1`: the result was inactive.

`ONc1ccccc1`: the outcome was inactive.

For `CC(C)=CCC/C(C)=C/COC=O`, the compound was called inactive.
